Assay results taken from ChEMBL document CHEMBL1961873, “Compounds: GSK PKIS; Assays: Nanosyn kinase panel” (2012).

What was measured:
[1] = biological target: Tyrosine-protein kinase Fyn (Homo sapiens) (UniProt P06241); details: at 1 µM
[2] = biological target: Tyrosine-protein kinase HCK (Homo sapiens) (UniProt P08631); details: at 0.1 µM
[3] = biological target: Tyrosine-protein kinase HCK (Homo sapiens) (UniProt P08631); details: at 1 µM
[4] = biological target: Insulin-like growth factor 1 receptor (Homo sapiens) (UniProt P08069); details: at 0.1 µM
[5] = biological target: Insulin-like growth factor 1 receptor (Homo sapiens) (UniProt P08069); details: at 1 µM
[6] = biological target: Insulin receptor (Homo sapiens) (UniProt P06213); details: at 0.1 µM
[7] = biological target: Insulin receptor (Homo sapiens) (UniProt P06213); details: at 1 µM
[8] = biological target: Insulin receptor-related protein (Homo sapiens) (UniProt P14616); details: at 0.1 µM
[9] = biological target: Insulin receptor-related protein (Homo sapiens) (UniProt P14616); details: at 1 µM
[10] = biological target: T1, Tyrosine-protein kinase ITK/TSK (Homo sapiens) (UniProt Q08881); details: at 0.1 µM
T1 sequence (whole entry): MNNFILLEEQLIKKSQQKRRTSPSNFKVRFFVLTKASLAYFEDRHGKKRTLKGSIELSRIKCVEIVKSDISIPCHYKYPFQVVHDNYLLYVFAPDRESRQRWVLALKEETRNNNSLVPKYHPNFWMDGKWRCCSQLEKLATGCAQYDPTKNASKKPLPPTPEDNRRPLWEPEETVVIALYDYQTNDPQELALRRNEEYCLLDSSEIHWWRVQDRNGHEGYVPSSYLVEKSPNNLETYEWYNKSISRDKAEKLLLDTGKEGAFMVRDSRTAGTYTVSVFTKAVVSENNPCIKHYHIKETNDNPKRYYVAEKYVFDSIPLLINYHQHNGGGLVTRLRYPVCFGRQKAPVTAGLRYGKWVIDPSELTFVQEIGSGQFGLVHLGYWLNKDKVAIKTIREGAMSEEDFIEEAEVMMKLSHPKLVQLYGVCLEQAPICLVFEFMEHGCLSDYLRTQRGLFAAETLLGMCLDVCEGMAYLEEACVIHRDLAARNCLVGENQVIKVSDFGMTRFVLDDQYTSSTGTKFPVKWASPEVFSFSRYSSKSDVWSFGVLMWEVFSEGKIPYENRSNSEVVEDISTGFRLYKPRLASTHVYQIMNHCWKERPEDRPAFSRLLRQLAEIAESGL

[11] = biological target: T1, Tyrosine-protein kinase ITK/TSK (Homo sapiens); details: at 1 µM
[12] = biological target: Tyrosine-protein kinase JAK1 (Homo sapiens) (UniProt P23458); details: at 0.1 µM
[13] = biological target: Tyrosine-protein kinase JAK1 (Homo sapiens) (UniProt P23458); details: at 1 µM
[14] = biological target: Tyrosine-protein kinase JAK2 (Homo sapiens) (UniProt O60674); details: at 0.1 µM
[15] = biological target: Tyrosine-protein kinase JAK2 (Homo sapiens) (UniProt O60674); details: at 1 µM
[16] = biological target: T2, Tyrosine-protein kinase JAK3 (Homo sapiens) (UniProt P52333); details: at 0.1 µM
T2 sequence (whole entry): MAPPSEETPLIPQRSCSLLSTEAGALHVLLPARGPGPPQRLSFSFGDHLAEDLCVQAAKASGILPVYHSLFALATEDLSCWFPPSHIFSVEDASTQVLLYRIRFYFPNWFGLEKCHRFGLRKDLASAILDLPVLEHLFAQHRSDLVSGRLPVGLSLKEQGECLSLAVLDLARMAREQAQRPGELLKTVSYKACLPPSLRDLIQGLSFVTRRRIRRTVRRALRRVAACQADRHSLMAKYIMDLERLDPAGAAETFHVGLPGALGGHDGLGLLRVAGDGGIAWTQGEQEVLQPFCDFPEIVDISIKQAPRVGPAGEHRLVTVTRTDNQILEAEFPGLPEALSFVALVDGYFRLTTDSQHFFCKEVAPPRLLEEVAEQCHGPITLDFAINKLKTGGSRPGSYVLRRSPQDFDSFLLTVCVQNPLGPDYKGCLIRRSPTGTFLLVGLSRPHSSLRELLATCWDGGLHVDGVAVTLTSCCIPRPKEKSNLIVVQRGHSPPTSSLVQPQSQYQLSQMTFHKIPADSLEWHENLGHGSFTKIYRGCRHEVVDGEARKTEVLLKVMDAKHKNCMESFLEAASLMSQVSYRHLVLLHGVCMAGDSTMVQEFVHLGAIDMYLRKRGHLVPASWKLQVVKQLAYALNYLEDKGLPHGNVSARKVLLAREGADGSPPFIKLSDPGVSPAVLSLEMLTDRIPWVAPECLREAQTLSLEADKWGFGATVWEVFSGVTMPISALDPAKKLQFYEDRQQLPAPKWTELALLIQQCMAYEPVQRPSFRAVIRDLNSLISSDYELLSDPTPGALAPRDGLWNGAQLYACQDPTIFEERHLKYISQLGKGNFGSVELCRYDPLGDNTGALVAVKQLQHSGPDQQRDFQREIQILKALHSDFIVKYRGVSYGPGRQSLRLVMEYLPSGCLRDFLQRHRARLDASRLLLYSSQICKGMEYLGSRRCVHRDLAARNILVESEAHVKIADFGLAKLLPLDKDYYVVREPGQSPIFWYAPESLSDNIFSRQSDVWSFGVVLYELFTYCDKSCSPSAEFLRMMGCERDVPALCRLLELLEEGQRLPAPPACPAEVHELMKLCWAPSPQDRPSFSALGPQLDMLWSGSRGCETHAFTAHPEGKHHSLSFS

[17] = biological target: T2, Tyrosine-protein kinase JAK3 (Homo sapiens); details: at 1 µM
[18] = biological target: Vascular endothelial growth factor receptor 2 (Homo sapiens) (UniProt P35968); details: at 0.1 µM
[19] = biological target: Vascular endothelial growth factor receptor 2 (Homo sapiens) (UniProt P35968); details: at 1 µM
[20] = biological target: Mast/stem cell growth factor receptor Kit (Homo sapiens) (UniProt P10721); details: at 0.1 µM;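 further: values are mean inhibition of KIT, from the GSK PKIS dataset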
Sequence of Mast/stem cell growth factor receptor Kit (Homo sapiens) (P10721 whole entry): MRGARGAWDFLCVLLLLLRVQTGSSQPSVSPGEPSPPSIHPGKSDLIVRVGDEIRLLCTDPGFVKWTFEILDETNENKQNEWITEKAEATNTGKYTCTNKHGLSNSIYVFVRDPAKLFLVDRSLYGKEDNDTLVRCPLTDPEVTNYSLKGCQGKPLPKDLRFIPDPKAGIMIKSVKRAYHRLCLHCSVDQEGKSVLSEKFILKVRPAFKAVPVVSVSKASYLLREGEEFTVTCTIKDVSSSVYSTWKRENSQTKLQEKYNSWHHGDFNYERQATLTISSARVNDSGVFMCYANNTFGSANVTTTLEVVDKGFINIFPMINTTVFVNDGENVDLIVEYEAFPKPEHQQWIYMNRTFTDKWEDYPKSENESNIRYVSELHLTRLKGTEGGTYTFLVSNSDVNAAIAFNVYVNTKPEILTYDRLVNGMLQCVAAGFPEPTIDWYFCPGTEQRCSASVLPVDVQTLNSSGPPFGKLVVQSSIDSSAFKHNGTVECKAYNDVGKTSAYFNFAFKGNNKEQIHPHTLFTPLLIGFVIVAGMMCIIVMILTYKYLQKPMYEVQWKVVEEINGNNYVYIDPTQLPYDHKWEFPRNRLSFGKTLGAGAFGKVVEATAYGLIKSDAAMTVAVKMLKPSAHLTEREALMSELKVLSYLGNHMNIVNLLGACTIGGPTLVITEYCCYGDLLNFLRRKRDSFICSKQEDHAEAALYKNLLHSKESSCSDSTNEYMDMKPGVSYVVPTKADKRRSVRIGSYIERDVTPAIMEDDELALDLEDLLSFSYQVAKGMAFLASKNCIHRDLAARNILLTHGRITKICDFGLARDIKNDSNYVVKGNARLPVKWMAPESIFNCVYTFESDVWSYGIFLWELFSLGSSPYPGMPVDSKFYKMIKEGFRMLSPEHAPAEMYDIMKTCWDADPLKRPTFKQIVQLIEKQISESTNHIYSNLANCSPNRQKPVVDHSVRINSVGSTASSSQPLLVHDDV

Sequence of Tyrosine-protein kinase JAK2 (Homo sapiens) (O60674 whole entry): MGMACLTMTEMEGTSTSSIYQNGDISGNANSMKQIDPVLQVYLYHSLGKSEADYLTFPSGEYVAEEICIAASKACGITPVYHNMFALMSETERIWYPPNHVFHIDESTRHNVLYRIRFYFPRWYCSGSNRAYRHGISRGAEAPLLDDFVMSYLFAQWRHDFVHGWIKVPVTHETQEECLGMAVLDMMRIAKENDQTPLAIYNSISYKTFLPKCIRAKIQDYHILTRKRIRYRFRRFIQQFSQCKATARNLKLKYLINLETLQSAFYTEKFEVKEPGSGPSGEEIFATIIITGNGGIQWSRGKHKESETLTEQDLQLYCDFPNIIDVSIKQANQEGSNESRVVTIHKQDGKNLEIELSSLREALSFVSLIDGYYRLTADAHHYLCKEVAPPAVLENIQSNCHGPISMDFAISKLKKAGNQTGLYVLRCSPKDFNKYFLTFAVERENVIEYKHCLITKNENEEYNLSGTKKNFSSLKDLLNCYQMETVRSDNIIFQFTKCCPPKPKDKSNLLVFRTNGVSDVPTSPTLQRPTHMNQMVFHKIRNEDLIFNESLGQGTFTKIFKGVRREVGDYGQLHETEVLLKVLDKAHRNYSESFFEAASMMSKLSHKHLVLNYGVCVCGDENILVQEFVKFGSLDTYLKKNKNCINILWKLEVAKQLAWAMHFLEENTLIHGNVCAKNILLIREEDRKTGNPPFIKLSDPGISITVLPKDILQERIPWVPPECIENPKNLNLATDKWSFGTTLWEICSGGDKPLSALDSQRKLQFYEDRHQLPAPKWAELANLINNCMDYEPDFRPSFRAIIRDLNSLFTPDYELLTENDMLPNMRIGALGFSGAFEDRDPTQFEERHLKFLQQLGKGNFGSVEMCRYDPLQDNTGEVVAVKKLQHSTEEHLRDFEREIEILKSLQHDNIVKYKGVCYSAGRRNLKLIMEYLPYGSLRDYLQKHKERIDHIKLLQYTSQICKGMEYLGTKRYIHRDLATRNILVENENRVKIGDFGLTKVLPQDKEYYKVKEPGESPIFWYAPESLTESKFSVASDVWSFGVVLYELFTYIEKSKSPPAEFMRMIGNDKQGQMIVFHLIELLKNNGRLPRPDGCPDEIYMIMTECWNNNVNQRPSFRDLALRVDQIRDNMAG
Sequence of Vascular endothelial growth factor receptor 2 (Homo sapiens) (P35968 whole entry): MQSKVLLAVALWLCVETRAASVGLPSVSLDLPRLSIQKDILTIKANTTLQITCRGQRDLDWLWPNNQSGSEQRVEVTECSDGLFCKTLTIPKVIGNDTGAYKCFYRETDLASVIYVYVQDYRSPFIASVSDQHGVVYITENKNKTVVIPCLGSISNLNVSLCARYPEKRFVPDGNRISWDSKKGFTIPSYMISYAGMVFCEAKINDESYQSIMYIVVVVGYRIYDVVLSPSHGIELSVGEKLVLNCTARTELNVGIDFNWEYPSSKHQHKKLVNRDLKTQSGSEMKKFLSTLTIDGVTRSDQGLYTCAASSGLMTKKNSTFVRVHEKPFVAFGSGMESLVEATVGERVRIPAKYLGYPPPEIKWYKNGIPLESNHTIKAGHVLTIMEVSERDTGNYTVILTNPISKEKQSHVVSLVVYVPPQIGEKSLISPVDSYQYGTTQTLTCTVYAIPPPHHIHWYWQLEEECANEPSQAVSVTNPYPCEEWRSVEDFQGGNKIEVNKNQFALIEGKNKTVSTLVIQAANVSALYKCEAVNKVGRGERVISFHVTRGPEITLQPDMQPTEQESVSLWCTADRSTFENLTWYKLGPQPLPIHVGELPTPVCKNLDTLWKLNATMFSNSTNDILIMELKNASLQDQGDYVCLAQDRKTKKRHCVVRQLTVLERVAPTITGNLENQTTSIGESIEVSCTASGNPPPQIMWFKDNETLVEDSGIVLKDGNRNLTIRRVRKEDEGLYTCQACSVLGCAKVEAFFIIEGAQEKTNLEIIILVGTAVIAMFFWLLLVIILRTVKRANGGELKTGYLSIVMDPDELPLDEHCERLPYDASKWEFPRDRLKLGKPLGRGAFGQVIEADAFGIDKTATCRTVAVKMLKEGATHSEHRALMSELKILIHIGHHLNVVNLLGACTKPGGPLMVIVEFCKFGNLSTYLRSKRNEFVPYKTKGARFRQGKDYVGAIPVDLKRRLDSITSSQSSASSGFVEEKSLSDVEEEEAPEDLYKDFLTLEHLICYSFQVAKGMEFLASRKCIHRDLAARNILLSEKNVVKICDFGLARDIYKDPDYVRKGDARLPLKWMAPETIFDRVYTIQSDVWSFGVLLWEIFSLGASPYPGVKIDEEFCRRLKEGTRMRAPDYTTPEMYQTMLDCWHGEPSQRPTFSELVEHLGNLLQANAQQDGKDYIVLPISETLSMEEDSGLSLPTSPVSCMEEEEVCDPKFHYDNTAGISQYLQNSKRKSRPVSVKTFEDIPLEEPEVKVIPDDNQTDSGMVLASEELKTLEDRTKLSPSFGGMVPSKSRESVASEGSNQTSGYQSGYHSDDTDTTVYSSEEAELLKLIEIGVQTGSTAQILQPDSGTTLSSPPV
Sequence of Tyrosine-protein kinase JAK1 (Homo sapiens) (P23458 whole entry): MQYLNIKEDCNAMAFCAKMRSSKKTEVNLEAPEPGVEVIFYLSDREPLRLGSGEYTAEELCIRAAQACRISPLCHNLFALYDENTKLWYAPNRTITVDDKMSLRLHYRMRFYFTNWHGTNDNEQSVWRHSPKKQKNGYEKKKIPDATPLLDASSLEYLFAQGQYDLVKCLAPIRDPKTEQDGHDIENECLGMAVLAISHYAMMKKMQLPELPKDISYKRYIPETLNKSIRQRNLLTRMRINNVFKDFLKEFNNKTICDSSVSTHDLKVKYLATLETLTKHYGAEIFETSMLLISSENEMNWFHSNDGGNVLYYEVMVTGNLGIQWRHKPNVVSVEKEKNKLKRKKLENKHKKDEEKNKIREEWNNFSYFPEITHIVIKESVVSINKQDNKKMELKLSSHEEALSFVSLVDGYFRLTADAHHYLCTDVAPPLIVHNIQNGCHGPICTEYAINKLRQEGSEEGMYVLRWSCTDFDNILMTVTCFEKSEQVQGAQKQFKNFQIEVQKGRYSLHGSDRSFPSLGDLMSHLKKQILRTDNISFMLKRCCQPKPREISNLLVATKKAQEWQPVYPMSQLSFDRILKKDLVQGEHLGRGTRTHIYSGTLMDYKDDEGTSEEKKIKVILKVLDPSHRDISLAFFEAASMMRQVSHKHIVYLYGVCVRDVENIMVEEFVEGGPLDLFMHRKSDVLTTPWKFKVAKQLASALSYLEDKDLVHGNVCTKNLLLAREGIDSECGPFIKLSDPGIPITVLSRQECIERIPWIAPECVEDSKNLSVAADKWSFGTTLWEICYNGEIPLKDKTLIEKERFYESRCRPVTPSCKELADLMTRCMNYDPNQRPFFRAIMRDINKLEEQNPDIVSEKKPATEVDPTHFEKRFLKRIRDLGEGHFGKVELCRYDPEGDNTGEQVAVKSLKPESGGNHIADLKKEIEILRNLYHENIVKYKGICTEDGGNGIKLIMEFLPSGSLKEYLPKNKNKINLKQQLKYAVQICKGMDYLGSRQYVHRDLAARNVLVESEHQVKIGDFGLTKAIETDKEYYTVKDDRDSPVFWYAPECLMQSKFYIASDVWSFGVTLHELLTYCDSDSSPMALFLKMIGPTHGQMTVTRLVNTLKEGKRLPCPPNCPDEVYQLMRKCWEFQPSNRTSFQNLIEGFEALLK

Compound | inhibition [1] [%] | inhibition [2] [%] | inhibition [3] [%] | inhibition [4] [%] | inhibition [5] [%] | inhibition [6] [%] | inhibition [7] [%] | inhibition [8] [%] | inhibition [9] [%] | inhibition [10] [%] | inhibition [11] [%] | inhibition [12] [%] | inhibition [13] [%] | inhibition [14] [%] | inhibition [15] [%] | inhibition [16] [%] | inhibition [17] [%] | inhibition [18] [%] | inhibition [19] [%] | inhibition [20] [%]
c1ccc(Nc2ncc(-c3ccccc3)o2)cc1 | 15.1 | 6.83 | 13.3 | 7.16 | 5.2 | 4.8 | 6.98 | 2.31 | 2.61 | 0.38 | 1.67 | 8.4 | 8.08 | 1.08 | 1.6 | -1.29 | -1.89 | 4.68 | 19.8 | 30.9
COC(=O)c1cncc(/C=C/c2c(C)cc(O)cc2C)c1 | 20 | 8.77 | 37.5 | 2.87 | 2.99 | 3.1 | 0.15 | 5.13 | 2.83 | 0.96 | 1.55 | 2.46 | 4.21 | 0.81 | 2.05 | -1.76 | 0.99 | 2.37 | 4.91 | 32.9
c1ccc(Cc2nc3ccc(Nc4ncnc5ccccc45)cc3[nH]2)cc1 | 5.58 | 3.53 | 11.5 | 2.6 | 3.88 | 3.54 | 8.19 | 2.51 | 3.31 | 0.82 | 1.07 | 1.47 | 5.36 | 1.11 | 1.7 | -1.75 | 2.4 | 2.38 | 5.81 | 6.44
CCn1c(-c2nonc2N)nc2ccc(F)cc21 | 4.14 | 4.97 | 7.63 | 4.55 | 8.11 | 5.06 | 5.22 | 4.24 | 3.56 | 2.15 | 1.52 | 5.5 | 10.5 | 1.07 | 1.29 | -1.62 | -1.23 | 5.19 | 6.9 | 5.81
Cc1ccc2c(c1)/C(=N/Nc1ccc(S(N)(=O)=O)cc1)C(=O)N2 | 0.85 | 1.4 | 6.19 | -1.37 | -2.24 | -0.03 | 1.98 | -1.32 | -0.18 | 0.66 | 1.38 | -1.86 | -1.74 | -1.17 | -0.24 | 0.33 | 4.38 | 2.62 | 22.6 | 27.8
FC(F)(F)c1ccc(-c2nn3ncccc3c2-c2ccnc(Nc3ccc4c(c3)OCCO4)n2)cc1 | 21.2 | 0.59 | 15.1 | -3.01 | -2.92 | 0.23 | 0.63 | -0.78 | 0.97 | 5.77 | 4.7 | 7.49 | 24.3 | -0.67 | -0.89 | 6.03 | 4.36 | -0.31 | 9.68 | 6.76
CS(=O)(=O)CCNCc1nc(-c2ccc3ncnc(Nc4ccc(OCc5cccc(C(F)(F)F)c5)cc4)c3c2)cs1 | 3.35 | 3.91 | 5.68 | 4.43 | 3.36 | 1.31 | 3.15 | -0.71 | 1.53 | 1.21 | 2.53 | 1.05 | 3.96 | 1.09 | 3.08 | -0.8 | 1.6 | 2.88 | 9.28 | 1.96
O=S(=O)(CCOCc1ccc(-c2ccc3ncnc(Nc4ccc(OCc5cccc(F)c5)c(Cl)c4)c3c2)o1)c1ccccc1 | 0.6 | 3.81 | 6.35 | 13 | 8.7 | 1.87 | 3.13 | -2.12 | 0.31 | -0.7 | 1 | 1.54 | 2.21 | 0.38 | 0.42 | 0.16 | 2.6 | 1.71 | 8 | 1.81
C[C@@H](Oc1cc(-n2cnc3ccc(OCC4CCN(C)CC4)cc32)sc1C(N)=O)c1ccccc1C(F)(F)F | 12.6 | 3.31 | 32.6 | -4.89 | -1.61 | -0.09 | 1.24 | -3.02 | -2.86 | -1.81 | 0.89 | -1.08 | -2.39 | -0.93 | 2.51 | -0.8 | 30.1 | 2.65 | 34.4 | -0.76
Cc1cc(Cl)cc2c1NC(=O)C2=NNc1ccc(S(N)(=O)=O)cc1 | 3.01 | 2.49 | 4.3 | 2.32 | 0.19 | 2.78 | 4.18 | -0.92 | 1.47 | 1.14 | 1.14 | 2.03 | 12.7 | -0.3 | 0.42 | -0.31 | 0.84 | 1.84 | 4.19 | 
COc1ccc(-c2nn3ncccc3c2-c2ccnc(Nc3cccc(C(F)(F)F)c3)n2)cc1 | 7.59 | 4.3 | 8.02 | -1.5 | 0.2 | 0.4 | 2.59 | 1.52 | 1.54 | 0.45 | 1.39 | 2.27 | 3.13 | 0.53 | 0.47 | -3.85 | -0.01 | 3.64 | 11.1 | 3.46
Cc1ccc(C(=O)NC2CC2)cc1-c1ccc2[nH]ncc2c1 | 0.93 | -3.84 | -2.13 | 29.6 | -5.48 | 0.44 | -2.94 | -3.94 | -4.42 | -2.18 | -0.97 | -3.33 | -8.73 | -1.66 | -1.51 | 1.08 | 2.55 | -3.15 | 3.28 | -5.04
COc1cccc(-n2ncc3c(N/N=C/c4ccc(C)cc4)ncnc32)c1 | 16.5 | 7.32 | 16.2 | 5.92 | 22.9 | 21.4 | 82.2 | 2.51 | 15.3 | 2.28 | 3.5 | 5.68 | 3.83 | 1.5 | 1.98 | -0.38 | 1.11 | 6.36 | 19.1 | 6.06
Oc1cccc(-c2nc(-c3ccccc3)[nH]c2-c2ccncc2)c1 | 17.9 | 13.7 | 51.2 | 2.68 | 5.15 | 1.16 | 2.18 | 2.79 | 0.88 | 1.78 | 1.61 | 9.17 | 5.42 | 1.43 | 2.51 | 0.73 | 9.09 | 30.8 | 70.9 | 4.95
Cc1ccc(O)cc1Nc1ccnc2ccc(S(C)(=O)=O)cc12 | 94.1 | 87.2 | 89.9 | 4.41 | 3.85 | 6.63 | 8.39 | 3.29 | 3.19 | 1.1 | 1.21 | 3.67 | 11.8 | 1.33 | 2.12 | -1.23 | 0.26 | 70.1 | 71.1 | 13.2
COc1cccc(-n2ncc3c(N/N=C/c4ccc(S(C)(=O)=O)cc4)ncnc32)c1 | 69.8 | 17 | 55.7 | -6.32 | -5.27 | 2.59 | 1.06 | 0.2 | 0.63 | -2.33 | 0.29 | 1.39 | 6.92 | 1.22 | 11.5 | -4.07 | 5.53 | 31.4 | 66.4 | 16
CCCN1CCCC(c2ccc(Nc3nc(Nc4cc(F)ccc4C(N)=O)c4cc[nH]c4n3)c(OC)c2)C1 (centres undefined) | 16.1 | 7.06 | 11.9 | 93 | 94.8 | 98.9 | 96.2 | 93.7 | 97 | 2.35 | 6 | -0.47 | -0.81 | 1.82 | 2.51 | -1.48 | -3.27 | 7.45 | 16.6 | 8.98
